Results taken from PubChem BioAssay AID435022 (Sanford-Burnham Center for Chemical Genomics, 2010).
Where “and” joins values, the source holds several entries; their conditions need not be identical. Equal entries are not always repeated. About 1,100 (0.33%) of roughly 330,000 compounds were called active. Rule as the data show it: active = inhibition above about 35%; inactive = the rest. The sample as a whole holds a higher share of actives than the screen did. The source holds several records for some structures; these can differ, active in one and inactive in another.

Assay: inhibitors of PMA/ionomycin-induced NF-kB reporter, 697 cells, primary screen, B-cell NF-kB inhibitor project, cell-based, luminescence, uHTS (AID 435022)
Conditions: 697 B-cell NF-kB luciferase reporter, 16 h, at 4 µM, stronger effect = higher value

SMILES	inhibition
CCOc1ccc(C(=O)Nc2cc(Cl)ccc2-n2cncn2)cc1OC	14% (inactive)
COc1ccc(C(=O)n2nc(C)c(Br)c2C)cc1OC	-0.0717% (inactive)
CCCNC(=O)c1ccc(N2CCC3(CC2)CC(c2cccc(Br)c2)=NO3)c(NC(=O)c2ccco2)c1	35.6% (active)
CN(C(=O)COc1nnc(-c2cccs2)c(-c2cccs2)n1)c1ccccc1	2.99% (inactive)
CC(NC(=S)Nc1ccc(OC(F)F)cc1)c1ccc(F)cc1 (stereo not given)	2.48% (inactive)
C=CCC[C@@H](Cc1ccc(F)cc1)C(=O)O[C@H](CNC(=O)[C@H](CC=C)CC(=O)N(CCO)Cc1ccccc1)c1ccccc1	1.62% (inactive)
CC1(C)Oc2ccc3ccc(=O)oc3c2/C(=C/NCCO)C1=O	5.05% (inactive)
Cc1cccc(C(=O)Nc2ccc(C(=O)/C=C/c3cccs3)cc2)c1	6.21% (inactive)
Cc1cc(C(F)(F)F)nc(SCC(=O)Nc2nccs2)n1	-18.2% (inactive)
CCn1c(O)c(N=NC2=NC(=O)CS2)c2cc(C)ccc21	44.4% (active)
Cc1ccc(O)c(NC(=S)NC(=O)COc2ccc(Br)cc2)c1	-17.9% (inactive)
Cc1nc2ccccc2c(=O)n1-c1ccc(F)c(NC(=O)c2cccs2)c1	-10.2% (inactive)
CC(C)(C)C(=O)NCCCNc1ccc([N+](=O)[O-])cc1	14.1% (inactive)
COc1ccc(CNC(=O)C2CCCC2)cc1	9.55% (inactive)
CCCNC(=O)c1ccc(N2CCC3(CC2)CC(c2ccc(Cl)cc2)=NO3)c([N+](=O)[O-])c1	-1.96% (inactive)
Cn1c(-c2ccc(F)cc2)cc2onc(-c3ccccc3Cl)c2c1=O	-275% (inactive)
Cc1cnc(C(=O)Oc2cccc(Cl)c2Cl)cn1	9.86% (inactive)
CCN(CCCNC(=O)c1ccc2c(c1)NC(=O)CN2C)c1cccc(C)c1	-19.3% (inactive)
O=C1c2ccccc2S(=O)(=O)N1Cc1c(F)cccc1Cl	-1.55% (inactive)
CCOC(=O)Cc1cc(=O)[nH]c(=O)[nH]1	-9.76% (inactive)
O=C(O)CN(Cc1ccco1)S(=O)(=O)c1ccccc1	18.8% (inactive)
C/C(=N\Nc1nc(N2CCOCC2)nc(N2CCOCC2)n1)c1ccc([N+](=O)[O-])cc1	5.8% (inactive)
COC(=O)C1=C(C(=O)c2ccc(C)cc2)C(c2ccccc2)n2nnnc2N1 (stereo not given)	36.7% (active)

SMILES	inhibition
NC(=O)C1CCN(C(=O)CC2C(=O)NCCN2Cc2cccc(Oc3ccccc3)c2)CC1 (stereo not given)	-2.05% (inactive)
O=C(Nc1ccc(-c2csc(Nc3cccc(C(F)(F)F)c3)n2)cc1)c1cccc(C(F)(F)F)c1	-26.3% (inactive)
O=C1Nc2ccc(Br)cc2/C1=N/N=C/C1=C(N2CCOCC2)C(=C\c2ccccc2)/CC1	13.3% (inactive)
CCOc1ccc(C(c2c(C)[nH][nH]c2=O)c2c(C)[nH][nH]c2=O)cc1OCC	35.5% (active)
O=C(CSC1=NS(=O)(=O)c2cc(F)ccc2N1)Nc1ccccc1F	1.35% (inactive)
Cc1ccc(C(=O)C[n+]2cc(-c3ccccc3)n3c2CCCCC3)cc1	38.8% (active) and 16% (inactive)
CSc1ncccc1C(=O)OCc1ccc(Br)cc1	5.14% (inactive)
CCOC(=O)C1CCN(C(=O)C2(NC(=O)Nc3cccc(F)c3)CCCCC2)CC1	14% (inactive)
Cc1cccc(C(=O)Nc2ccc(CC(=O)O)cc2)c1	40.2% (active)
COc1ccc(C2C=C(c3ccc(Br)cc3)Nc3nc(NS(C)(=O)=O)nn32)cc1 (stereo not given)	8.48% (inactive)
COc1ccc(C=C(C#N)C#N)c(CSc2ccccn2)c1	7.7% (inactive)
CCCC(C)NC(=O)C1CCN(C(=O)C2CC(=O)N(c3ccc(C)cc3)C2)CC1 (stereo not given)	10.2% (inactive)
CC(=O)N(OCc1ccc(OC(C)C)c(Cl)c1)C(C)=O	-2.83% (inactive)
COc1ccc2cc(CCl)c(Cl)nc2c1	-1.58% (inactive)
O=C(COC(=O)c1ccc([N+](=O)[O-])cc1Cl)NC(=O)c1ccccc1	-5.46% (inactive)
C=CCN1C(=NC(=O)COc2ccccc2)SC2CS(=O)(=O)CC21 (stereo not given)	-20.6% (inactive)
CCOC(=O)c1cc2c(=O)n3ccccc3nc2n(CC(C)C)c1=NC(=O)c1c(-c2c(F)cccc2Cl)noc1C	36.5% (active)
CCC(C)(C(=O)Nc1ccccc1C)N(C(=O)CNC(C)=O)c1ccc(C)cc1 (stereo not given)	14.7% (inactive)
Cn1nccc1C(=O)NC1CCCc2c1cnn2-c1ccccc1F (stereo not given)	62.7% (active)
O=c1[nH]c(-c2ccccc2)c(-c2ccccc2)[nH]1	35.4% (active)
O=C(Nc1ccccc1N1CCN(C(=O)c2ccccc2)CC1)c1ccco1	6.77% (inactive)
COc1ccccc1NC(=O)C1=C(C)Nc2nnnn2C1c1cccc(Br)c1 (stereo not given)	-22.3% (inactive)
CCn1c(O)c(N=NC(=O)c2cccc(S(=O)(=O)N3CCCCC3)c2)c2ccccc21	-4.54% (inactive)

SMILES	inhibition
CN1CC(c2ccccc2)C2(COc3ccccc3C2=O)C12C(=O)Nc1ccccc12 (stereo not given)	11.7% (inactive)
CN(CC(=O)NCc1ccncc1)S(=O)(=O)c1ccc(Br)cc1	12.7% (inactive)
COc1cc(N=Cc2c(O)[nH]c3ccccc23)cc(OC)c1OC	45.5% (active)
Cc1ccc(-n2ncc3c2CCCC3NC(=O)c2cnccn2)cc1C (stereo not given)	-27.6% (inactive)
O=C(O)CCn1c(Cc2ccccc2)nc2ccccc21	5.45% (inactive)
COc1ccc(OCC(=O)N2CCN(C(=O)c3cccs3)CC2)cc1	26.7% (inactive)
O=C(C1CCC1)N1CCN(S(=O)(=O)c2ccc([N+](=O)[O-])cc2)CC1	38.2% (active)
CC(C)(C)c1ccc(Oc2ccc(N)cc2)cc1	79% (active)
C=CC1=C(C(=O)O)N2C(=O)[C@@H](NC(=O)/C(=N/OCC(=O)O)c3csc(N)n3)[C@H]2SC1	21.7% (inactive)
O=C(CN1C(=O)c2ccccc2S1(=O)=O)NC1CCCCC1	9.89% (inactive)
Cc1cc(=O)oc2c(C(=O)c3ccccc3)c(OCC(N)=O)ccc12	-14.5% (inactive)
CC1CN(C(=S)Nc2ccc(Br)cc2Cl)CC(C)O1 (stereo not given)	-8.08% (inactive)
Cc1nc2ccccc2c(=O)n1-c1ccc(NS(=O)(=O)c2ccc(F)cc2F)cc1	1.55% (inactive)
Cn1c(=O)n(C)c2cc(C(=O)Nc3ccc(Br)cc3)ccc21	9.51% (inactive)
Cc1ccccc1-c1cc(C(=O)NCc2cccs2)n(CC2CC(c3cccnc3)=NO2)n1 (stereo not given)	-9.9% (inactive)
COc1ccc(CNC(=O)C2CCN(S(C)(=O)=O)CC2)cc1	3.89% (inactive)
CCOC(=O)C1CCN(C(=O)C2CCCN(S(=O)(=O)c3ccc(OC)c(Cl)c3)C2)CC1 (stereo not given)	-44.7% (inactive)
C=CCOc1ccc(/C=C2\SC(=S)N(CCC(=O)O)C2=O)cc1	62.4% (active)
CCCCC(CC)CNC(=O)C(=O)C1C(=O)Nc2ccccc21 (stereo not given)	13.5% (inactive)
COC(=O)c1ccc(C2C3=C(Nc4nnnn42)c2ccccc2OC3)cc1 (stereo not given)	3.54% (inactive)
O=C(C(NS(=O)(=O)c1cccc2nsnc12)c1ccccc1)N1CCN(c2ccccc2)CC1 (stereo not given)	-0.239% (inactive)
Cc1cc(Nc2cc(N3CCN(C)CC3)nc(Sc3ccc(NC(=O)C4CC4)cc3)n2)n[nH]1	37% (active)
CCN1/C(=C\c2ccc3ccccc3[n+]2CC)Sc2cc(C)ccc21	65% (active)

SMILES	inhibition
CCN1C(=O)[C@H]2[C@@H](c3ccc(C)cc3)N3C(=O)N(c4cccc(Br)c4)C(=O)[C@@]3(CC)[C@H]2C1=O	-2.44% (inactive)
C[C@@H]1C[C@@H]2O[C@H]2/C=C\C=C\C(=O)Cc2c(Cl)c(O)cc(O)c2C(=O)O1	83.8% (active)
CCOC(=O)CSc1nnc(CNC(=O)c2cccs2)n1-c1ccccc1	9.72% (inactive)
O=C(CCCC(=O)N1CCN(c2cccc(Cl)c2)CC1)c1ccccc1	5.77% (inactive)
Cc1ccc(Cn2c(SCC(=O)N/N=C/c3ccccc3OCC(=O)O)nc3ccccc32)cc1	3.74% (inactive)
CCCCn1c(N)c(N(CCC(C)C)C(=O)COC(=O)c2ccc(CC)cc2)c(=O)[nH]c1=O	-5.34% (inactive)
COc1ccc(CNC(=O)C2CCC(CNc3c(N4CCOCC4)c(=O)c3=O)CC2)cc1 (stereo not given)	-4.3% (inactive)
CCOc1ccc(/C=C2\SC(=S)N(NC(=O)c3ccncc3)C2=O)cc1OC	-7.88% (inactive)
COc1ccc(NC(=O)Nc2ccc3c(c2)C(=O)N([C@H](C)CO)C[C@H](C)[C@@H](CN(C)C(=O)Nc2ccc4c(c2)OCO4)O3)cc1	-1.97% (inactive)
Cc1ccc(C)c(NC(=O)CN(C)C(=O)COc2ccc3ccccc3c2)c1	1.04% (inactive)
CCOC(=O)C1=C(O)/C(=C/c2cc(C)n(-c3ccccc3)c2C)N=C1C	-12.5% (inactive)
O=C(NCc1ccccc1CN1CCCC1)C1CCN(S(=O)(=O)c2ccc(Cl)cc2)CC1	-7.16% (inactive)
O=C(OCCO)c1cc(Cl)c(C(=O)OCCO)cc1Cl	19.5% (inactive)
CCCCc1nnc(NC(=O)CSc2nc(N)cc(=O)[nH]2)s1	13.3% (inactive)
CC(Sc1nc2c([nH]c3ccccc32)c(=O)n1C)c1ccccc1 (stereo not given)	-2.36% (inactive)
NC(=O)CC(NC(=O)Cc1cccc2ccccc12)c1ccc(NCc2cc(F)ccc2F)c([N+](=O)[O-])c1 (stereo not given)	9.25% (inactive)
COc1ccc(C(=O)NC2CCCc3c2cnn3-c2cccc(C)c2C)c(OC)n1 (stereo not given)	-399% (inactive)
OCCN1CCN(C(=S)c2ccc(-c3ccccc3)cc2)CC1	55.1% (active)
CN(C(=O)CC(NC(=O)c1ccccc1)(c1ccccc1)c1ccccc1)c1ccccc1	12% (inactive)
CCN(CCCNC(=O)CSc1cc(=O)n(C)c2cc(Cl)ccc12)Cc1ccccc1	2.99% (inactive)
CC12CN3CCN(CC(C3)/C1=N\NC(=O)c1ccccc1N)C2	-5.67% (inactive)
